# Experimental data as given in PubChem BioAssay (NCATS).
# Where “and” joins values, the source holds several entries; their conditions need not be identical. Equal values may be shown once. A number with no mark means an inactive call. Inconclusive results are not listed. Calls of active or inactive are those of the source. Unless noted, calls come from the whole dose curve; as a rule, active = well fitted curve in the direction sought with a large enough effect; inconclusive = small, poorly fitted or top-dose-only effect, or another doubt; inactive = no such curve, though single readings can be large; an effect the other way counts as inactive or inconclusive.
# How the values were obtained:
# [1] = molecular target: Cytochrome P450 1A2 (Homo sapiens) (UniProt P05177); experiment: p450-cyp1a2 (AID 410; calls by dose curve; note: potency is the fitted concentration of half-maximal effect)
# Procedure, shortened: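 Inhibition was calculated relative to 57 uM furafylline (full inhibition). The reaction used human CYP1A2 at 20nM with Luciferin-ME at its Km, 100uM, driven by an NADPH-regenerating system for 60 min at room temperature.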
# [2] = molecular target: Glucocorticoid receptor (Homo sapiens) (UniProt P04150); experiment: GR-GFP Redistribution (AID 450;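 active = compounds whose dose series gives a full or clear partial fitted curve of increased nuclear translocation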; note: potency is the fitted concentration of half-maximal effect); details: U2OS GR-GFP nuclear translocation, laser cytometry, 2 h
# [3] = molecular target: Mitogen-activated protein kinase 10 (Mus musculus) (UniProt Q61831); experiment: JNK3 AlphaScreen Assay (AID 530; active = well fitted curve in either direction with a large enough effect, not every such curve was filed as active;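 note: kinase came from lysate of stimulated human HepG2 cells; signal reports phosphorylation of biotinylated GST-cJun 1-79 at Ser73 with 10 µM ATP; % is set by controls: 0 for no effect and ±100 for the full control effect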)
# Procedure, shortened: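 qHTS format: compounds tested as titrations against IL-1beta/TNF-alpha-activated HepG2 lysate JNK3 with biotin-GST-cJun substrate and 10 uM ATP at room temperature. Loss of anti-phospho-cJun AlphaScreen signal indicates inhibition.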
# [4] = Cell Viability - BJ (AID 421; calls by dose curve;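 note: potency is the fitted concentration of half-maximal effect; cells exposed to compound for 40 hours at 37 °C before readout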); details: BJ fibroblast viability, qHTS
# Procedure, shortened: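 Cytotoxicity as drop in intracellular ATP (CellTiter-Glo, 20 min RT) after 40 hr compound exposure of BJ fibroblasts at 37 °C. Titrations scaled between DMSO and 100 uM tamoxifen, Hill-fitted for AC50.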
# [5] = Cell Viability - HepG2 (AID 433; calls by dose curve;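 note: potency is the fitted concentration of half-maximal effect; potency for ATP loss meaning cytotoxicity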); details: qHTS
# Procedure, shortened: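 Cytotoxicity read as ATP loss (CellTiter-Glo luminescence) after 40 hr compound exposure of HepG2, 1500 cells/well, 37 °C. AC50 by Hill equation; 0% set by DMSO, 100% inhibition by 100 uM tamoxifen.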
# [6] = Cell Viability - MRC5 (AID 434; calls by dose curve;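 note: potency is the fitted concentration of half-maximal effect; potency reflects cytotoxicity seen as loss of intracellular ATP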); details: MRC5 lung fibroblast viability, qHTS
# Procedure, shortened: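 MRC5 normal human lung fibroblasts, 1500 cells/well, exposed to compound for 40 hr at 37 C. Cellular ATP was read by CellTiter-Glo luminescence; data normalized to DMSO and 100 uM tamoxifen, with AC50 from Hill fits.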
# [7] = Cell Viability - NIH 3T3 (AID 541); details: NIH 3T3 cell viability, qHTS; at 92.2 µM (top of the series);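 note: plate controls were DMSO alone for no effect and tamoxifen positive control for full effect; nearly all actives have a fitted effect of over 25% in size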
# Procedure, shortened: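 AC50 values reflect concentration-dependent loss of intracellular ATP in NIH 3T3 cells after 40 hr treatment in complete culture medium, quantified by luciferase-based luminescence.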
# [8] = Cell Viability - HUV-EC-C (AID 542); note: nearly all actives have a fitted effect of over 35% in size; note: potency is the fitted concentration of half-maximal effect
# Procedure, shortened: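 Decrease in cellular ATP, quantified by luciferase luminescence, reflects toxicity in normal human vascular endothelial HUV-EC-C cells given compound for 40 hr in complete culture medium. Values are AC50s from concentration-response curves.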
# [9] = Cell Viability - SH-SY5Y (AID 544); details: SH-SY5Y neuroblastoma cell viability; viability change, negative = cytotoxic: at 92.2 µM (top of the series); note: nearly all actives have a fitted effect of over 55% in size; note: potency is the fitted concentration of half-maximal effect;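 for viability change, negative = cytotoxic: 0% = DMSO alone and -100% = 100 µM tamoxifen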
# Procedure, shortened: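 Cytotoxicity is scored as a concentration-dependent fall in intracellular ATP in human SH-SY5Y cells treated 40 hr in complete culture medium. Potency is expressed as AC50 from a Hill equation fit.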
# [10] = Cell Viability - Mesenchymal (AID 546); details: mesenchymal cells viability, qHTS; activity change, negative = cytotoxicity: at 91.7 µM (top of the series);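 note: cells exposed to compound for 40 hours before reading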; note: potency is the fitted concentration of half-maximal effect;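 for activity change, negative = cytotoxicity: 0% = DMSO only and -100% = 100 µM tamoxifen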
# Procedure, shortened: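 Human kidney mesenchymal cells from normal renal glomeruli, 1000 cells/well, rested 5 hr at 37 °C, then treated 40 hr at 37 °C in complete medium. Cellular ATP read by CellTiter-Glo luminescence; AC50 from Hill-equation fits.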
# [11] = molecular target: 3',5'-cyclic-AMP phosphodiesterase 4B (Homo sapiens) (UniProt Q07343); experiment: qHTS Assay for Inhibitors of PDE-IV (AID 607; active = well fitted activation curve with a large enough effect in the main read-out, with a control signal flat, not every such curve was filed as active; note: % of control where 0% means no effect)
# Procedure, shortened: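 Cell-based read-out of cAMP via a modified cyclic nucleotide-gated channel and membrane potential dye (535/590 nm) in HEK293 cells expressing PDE4 endogenously. Compounds tested up to 22.9 uM final; 100 uM RO 20-1724 reference.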
# [12] = AP1 Signaling Pathway (AID 357; active = well fitted curve in either direction with a large enough effect, not every such curve was filed as active;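 note: ME-180 reporter cells stimulated with EGF at its EC50 level; % is set by controls: 0 for no effect and ±100 for the full control effect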)
# Procedure, shortened: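 First, ME-180 AP-1-bla cells were cultured overnight at 37 °C in low-serum Opti-MEM. Next, titrated compounds with EC50 EGF were incubated 5 hours. Finally, CCF4 was added for 2.5 hours and the 460/530 nm ratio recorded.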
# [13] = NFAT Signaling Pathway (AID 444; active = well fitted curve in either direction with a large enough effect, not every such curve was filed as active;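 note: carbachol stimulus at about its EC50 of 1 µM final; % is set by controls: 0 for no effect and ±100 for the full control effect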)
# Procedure, shortened: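 Jurkat cells with NFAT-driven β-lactamase reporter and co-expressed M1 receptor, stimulated with carbachol (final 1 uM, ~EC50), compound titration, 5 h at 37 °C. CCF4 loaded 1 h at RT; 460/530 nm ratio gave %activity and AC50.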
# [14] = Stat Signaling Pathway (AID 446; active = well fitted curve in either direction with a large enough effect, not every such curve was filed as active;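 note: ME-180 cervical cancer cells given 40 pM IL-6 alongside compound; SIE-controlled beta-lactamase reporter measured as 460/530 nm FRET emission ratio; % is set by controls: 0 for no effect and ±100 for the full control effect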); details: ME-180 SIE beta-lactamase reporter, IL-6 stimulated, 5 h; at 17.2 µM (top of the series)
# Procedure, shortened: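 Reporter line: ME-180 cervical carcinoma, SIE-beta-lactamase. Treatment: compound with 40 pM IL-6, 5 hrs, 37 C, in low-serum OPTI-MEM with 10 mM HEPES pH 7.3. Detection: 460/530 nm fluorescence.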
# [15] = Cell Viability - Jurkat (AID 426;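 active = dose-dependent loss of cell ATP signal giving a full or clear fitted curve, ranked by lower potency value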; note: potency is the fitted concentration of half-maximal effect); details: qHTS
# Procedure, shortened: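 Seed 5000 Jurkat E6-1 cells/well; add compound; incubate 40 hr at 37 °C; add CellTiter-Glo; wait 20 min at room temperature; read luminescence. Fit concentration-response with Hill equation for AC50.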
# [16] = Cell Viability - Hek293 (AID 427;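 active = compounds whose dose-response curve shows a full or clear partial loss of cell viability, called from curve shape rather than a numeric limit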;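 note: potency is the fitted concentration of half-maximal effect; cells exposed to compound for 40 hours at 37 °C before reading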); details: qHTS
# Procedure, shortened: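 Luminescent ATP content (CellTiter-Glo, 20 min at room temperature) was measured after a 40 hr, 37 °C compound exposure of HEK293 cells. AC50 values came from Hill-equation fits of qHTS concentration-response data normalized to DMSO and 100 uM tamoxifen.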
# [17] = Cell Viability - SK-N-SH (AID 435; calls by dose curve; note: potency is the fitted concentration of half-maximal effect); details: SK-N-SH neuroblastoma cell viability qHTS
# Procedure, shortened: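 qHTS cytotoxicity: CellTiter-Glo ATP luminescence after 40 h compound exposure of human neuroblastoma SK-N-SH cells at 37 °C. AC50 derived by Hill-equation fitting, with DMSO as basal and 100 uM tamoxifen as full inhibition.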
# [18] = Cell Viability - N2a (AID 540); details: N2a mouse neuroblastoma cell viability; activity change, negative = cytotoxicity: at 92.2 µM (top of the series); note: nearly all actives have a fitted effect of over 45% in size; note: potency is the fitted concentration of half-maximal effect;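 for activity change, negative = cytotoxicity: plate controls were DMSO alone for no effect and tamoxifen control for full effect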
# Procedure, shortened: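 First, 1500 N2a cells per well incubate 5 hr at 37 °C; next, compounds are added and incubated 40 hr at 37 °C; finally CellTiter-Glo is added and luminescence read after 20 min, with AC50 derived by Hill modeling.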
# [19] = Cell Viability - H-4-II-E (AID 543); note: nearly all actives have a fitted effect of over 35% in size; note: potency is the fitted concentration of half-maximal effect
# Procedure, shortened: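 Here, cytotoxicity is measured in the rat hepatoma line H-4-II-E as loss of intracellular ATP after 40 hr compound treatment, detected by luciferase luminescence.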
# Sequence of Cytochrome P450 1A2 (Homo sapiens) (P05177 whole entry, looked up): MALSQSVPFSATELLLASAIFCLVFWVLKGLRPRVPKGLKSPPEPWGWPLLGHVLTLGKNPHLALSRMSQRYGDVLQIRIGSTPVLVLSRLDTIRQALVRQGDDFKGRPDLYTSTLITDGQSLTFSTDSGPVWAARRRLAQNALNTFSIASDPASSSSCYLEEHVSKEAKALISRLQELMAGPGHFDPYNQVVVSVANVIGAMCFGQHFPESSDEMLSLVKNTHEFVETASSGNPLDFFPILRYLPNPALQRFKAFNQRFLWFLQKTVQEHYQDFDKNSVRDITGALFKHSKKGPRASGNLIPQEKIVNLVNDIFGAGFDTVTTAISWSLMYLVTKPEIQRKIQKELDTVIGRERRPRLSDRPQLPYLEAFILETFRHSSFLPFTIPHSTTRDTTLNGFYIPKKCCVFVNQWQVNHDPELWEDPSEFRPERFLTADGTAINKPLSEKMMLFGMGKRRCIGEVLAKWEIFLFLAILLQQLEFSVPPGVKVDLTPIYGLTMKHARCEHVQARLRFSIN
# Sequence of 3',5'-cyclic-AMP phosphodiesterase 4B (Homo sapiens) (Q07343 whole entry, looked up): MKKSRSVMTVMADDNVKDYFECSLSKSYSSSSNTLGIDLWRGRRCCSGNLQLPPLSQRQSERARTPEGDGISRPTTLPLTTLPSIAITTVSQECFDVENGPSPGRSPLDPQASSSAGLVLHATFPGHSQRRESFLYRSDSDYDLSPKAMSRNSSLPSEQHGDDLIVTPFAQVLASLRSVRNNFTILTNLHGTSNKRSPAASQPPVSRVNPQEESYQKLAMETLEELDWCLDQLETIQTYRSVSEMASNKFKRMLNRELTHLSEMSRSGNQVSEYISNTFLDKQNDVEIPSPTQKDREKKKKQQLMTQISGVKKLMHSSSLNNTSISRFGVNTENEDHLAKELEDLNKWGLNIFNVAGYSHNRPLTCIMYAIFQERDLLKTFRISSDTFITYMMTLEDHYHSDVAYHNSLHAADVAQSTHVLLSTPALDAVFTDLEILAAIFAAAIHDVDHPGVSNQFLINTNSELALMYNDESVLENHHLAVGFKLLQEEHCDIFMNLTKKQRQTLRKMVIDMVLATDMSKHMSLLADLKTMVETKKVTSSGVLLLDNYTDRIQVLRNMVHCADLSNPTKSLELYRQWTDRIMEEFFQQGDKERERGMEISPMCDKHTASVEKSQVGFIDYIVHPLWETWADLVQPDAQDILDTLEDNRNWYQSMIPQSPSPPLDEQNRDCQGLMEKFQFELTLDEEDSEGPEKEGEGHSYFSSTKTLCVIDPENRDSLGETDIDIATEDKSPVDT
# Sequence of Glucocorticoid receptor (Homo sapiens) (P04150 whole entry, looked up): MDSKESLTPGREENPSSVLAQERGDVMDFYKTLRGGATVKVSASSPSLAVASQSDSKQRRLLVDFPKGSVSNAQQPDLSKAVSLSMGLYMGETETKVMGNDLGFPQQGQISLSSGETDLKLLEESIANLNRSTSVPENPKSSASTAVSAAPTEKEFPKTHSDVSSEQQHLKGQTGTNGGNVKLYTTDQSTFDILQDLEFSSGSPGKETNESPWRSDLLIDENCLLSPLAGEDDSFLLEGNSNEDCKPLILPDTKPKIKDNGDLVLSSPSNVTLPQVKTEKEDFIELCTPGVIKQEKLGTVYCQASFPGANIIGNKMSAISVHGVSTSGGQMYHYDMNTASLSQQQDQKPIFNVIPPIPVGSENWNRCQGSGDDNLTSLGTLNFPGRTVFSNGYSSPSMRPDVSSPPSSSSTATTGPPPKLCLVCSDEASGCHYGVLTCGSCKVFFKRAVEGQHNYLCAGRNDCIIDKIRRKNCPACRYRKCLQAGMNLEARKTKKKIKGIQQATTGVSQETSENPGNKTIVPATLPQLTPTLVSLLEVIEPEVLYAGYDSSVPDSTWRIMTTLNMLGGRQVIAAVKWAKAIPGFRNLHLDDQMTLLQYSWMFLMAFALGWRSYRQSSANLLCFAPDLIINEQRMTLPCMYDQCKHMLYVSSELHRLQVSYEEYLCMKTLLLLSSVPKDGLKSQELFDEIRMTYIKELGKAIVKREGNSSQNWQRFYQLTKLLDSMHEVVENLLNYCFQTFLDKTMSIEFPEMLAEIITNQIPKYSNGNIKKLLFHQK
structure (smiles),measurement,setting,value
COc1ccc(-c2coc3cc(O)ccc3c2=O)cc1,Potency,[1],0.631 µM (active)
same,Potency,[2],> 46 µM
same,outcome,[3],inactive
CC(=O)O[C@]1(C(C)=O)CC[C@H]2[C@@H]3C=C(Cl)C4=CC(=O)[C@@H]5C[C@@H]5[C@]4(C)[C@H]3CC[C@@]21C,Potency,[4],> 92 µM
same,Potency,[5],> 92 µM
same,Potency,[6],> 92 µM
same,outcome,[3],inactive
same,"activity change, negative = cytotoxicity",[7],-124% (active)
same,Potency,[8],inactive
same,Potency,[9],inactive
same,Potency,[10],inactive
O=c1cc(-c2ccccc2)oc2cc(O)cc(O)c12,Potency,[2],> 20.6 µM
same,outcome,[11],inactive
CC(C)(C)c1ccc(C(O)CCCN2CCC(C(O)(c3ccccc3)c3ccccc3)CC2)cc1 (stereo unspecified),outcome,[12],inactive
same,outcome,[13],inactive
same,"activity, negative = inhibition",[14],-1.77%
same,Potency,[2],> 20.6 µM
O=C(O)c1cc(-c2ccccc2)nc2ccccc12,outcome,[12],inactive
same,outcome,[13],inactive
same,"activity, negative = inhibition",[14],-0.648%
same,Potency,[2],> 20.6 µM
Nc1ncnc2c1ncn2[C@@H]1O[C@@H](CO)[C@H](O)[C@H]1O,outcome,[12],inactive
same,outcome,[13],inactive
same,"activity, negative = inhibition",[14],-10%
same,Potency,[2],> 20.6 µM
same,outcome,[3],inactive
same,outcome,[11],inactive
CCn1cc(C(=O)O)c(=O)c2ccc(C)nc21,Potency,[4],> 92 µM
same,Potency,[15],> 92 µM
same,Potency,[16],> 92 µM
same,Potency,[5],> 92 µM
same,Potency,[6],> 92 µM
same,Potency,[17],> 92 µM
same,Potency,[18],inactive
same,"activity change, negative = cytotoxicity",[7],4.63%
same,Potency,[8],inactive
same,Potency,[19],inactive
same,Potency,[9],inactive
same,Potency,[10],inactive
CC(=O)N[C@@H](CS)C(=O)O,outcome,[12],inactive
same,outcome,[13],inactive
same,"activity, negative = inhibition",[14],3.22%
same,Potency,[2],> 20.6 µM
CCCCCCCCCCCC1=C(O)C(=O)C=C(O)C1=O,Potency,[1],inactive
same,Potency,[2],> 46 µM
same,outcome,[3],inactive
same,outcome,[11],inactive
O=c1cc(-c2ccc(O)cc2)oc2cc(O)cc(O)c12,Potency,[4],> 92 µM
same,Potency,[5],> 92 µM
same,"activity, negative = inhibition",[14],-101% (active)
same,Potency,[2],> 46 µM and > 20.6 µM
same,Potency,[18],inactive
same,"activity change, negative = cytotoxicity",[7],-105% (active)
same,Potency,[8],inactive
same,Potency,[9],25.1 µM (active)
same,Potency,[10],inactive
same,outcome,[11],inactive
CC1=C(/C=C/C(C)=C/C=C/C(C)=C/C(=O)Nc2ccc(O)cc2)C(C)(C)CCC1,Potency,[4],30.8 µM (active)
same,Potency,[15],2.16 µM (active)
same,Potency,[5],34.9 µM (active)
same,Potency,[6],24.7 µM (active)
same,Potency,[17],7.43 µM (active)
same,outcome,[3],inactive
same,Potency,[18],31.6 µM (active)
same,"activity change, negative = cytotoxicity",[7],-85.6% (active)
same,Potency,[8],31.6 µM (active)
same,Potency,[19],20 µM (active)
same,Potency,[9],12.6 µM (active)
same,Potency,[10],31.6 µM (active)
O=C(O)Cc1cccc2ccccc12,Potency,[4],> 92 µM
same,Potency,[15],> 92 µM
same,Potency,[16],> 92 µM
same,Potency,[5],> 92 µM
same,Potency,[6],> 92 µM
same,Potency,[17],> 92 µM
same,outcome,[3],inactive
same,Potency,[18],inactive
same,"activity change, negative = cytotoxicity",[7],-29.6%
same,Potency,[8],inactive
same,Potency,[19],inactive
same,Potency,[9],inactive
same,Potency,[10],inactive
CC[C@]1(O)C[C@@H]2CN(CCc3c([nH]c4ccccc34)[C@@](C(=O)OC)(c3cc4c(cc3OC)N(C)[C@H]3[C@@](O)(C(=O)OC)[C@H](OC(C)=O)[C@]5(CC)C=CCN6CC[C@]43[C@@H]65)C2)C1,outcome,[12],inactive
same,"activity, negative = inhibition",[14],-9.58%
same,Potency,[2],> 20.6 µM
CC(C)NCC(O)COc1cccc2[nH]ccc12 (stereo unspecified),outcome,[12],inactive
same,outcome,[13],inactive
same,"activity, negative = inhibition",[14],24.1%
same,Potency,[2],> 20.6 µM
O=c1c(O)c(-c2ccc(O)cc2)oc2cc(O)cc(O)c12,Potency,[4],> 92 µM
same,Potency,[15],> 92 µM
same,Potency,[16],> 92 µM
same,Potency,[5],> 92 µM
same,Potency,[6],> 92 µM
same,Potency,[17],> 92 µM
same,Potency,[2],> 20.6 µM and > 46 µM
same,outcome,[3],inactive
same,Potency,[18],inactive
same,Potency,[8],inactive
same,Potency,[10],inactive
same,outcome,[11],inactive
